Data as given in PubChem BioAssay (NCATS).
A number with no mark means an inactive call. Active and inactive are the calls of the source. How the calls were made is not given here.

Each molecule was assayed on HIV-1 nucleocapsid protein NCp7 (binding to TG oligonucleotide) (assay: HIV Nucleocapsid (AID 346;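 further: potency is for inhibitors that block NC binding and lower polarization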)). Conditions: HIV-1 NC / fluorescein-TGTGTGTG probe, fluorescence polarization.
How it was run: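 NCp7 100 nM + fluorescein TG4xF 10 nM; Hepes pH 7.5/250mM NaCl/1uM ZnCl2/0.004% PEG 20000; 1 hr RT; FP, 45 s exposure; oligo-only wells as negative control.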
Potency means the concentration at half of the fitted maximal effect.

Row | SMILES | Potency
1 | N#Cc1cccc(-c2cncnc2NCc2cccnc2)c1 | > 20 µM
2 | Cn1c(=O)c(-c2ccc(Cl)cc2)nc2cnc(OCc3ccccc3)nc21 | > 20 µM
3 | O=C(c1ccco1)N1CCC[C@@]2(CCN(c3ncccn3)C2)C1 | > 20 µM
4 | FC(F)(F)c1ccccc1-c1cncnc1NCc1ccccc1 | > 20 µM
5 | CNc1nc(-c2ccccc2C)nc2ccccc12 | > 20 µM
6 | O=C(c1cccc(F)c1)N1CCC2(CCCN(c3ccc(-c4ccccc4)cc3)C2)CC1 | > 20 µM
7 | Cc1ccccc1-c1nccc(NCc2cccs2)n1 | > 20 µM
8 | COc1ncc2nc(-c3cccs3)c(=O)n(-c3ccccc3)c2n1 | > 4 µM
9 | CN(Cc1ccco1)c1ccnc(-c2ccccc2C(F)(F)F)n1 | > 20 µM
10 | Clc1ccccc1-c1cncnc1NCc1cccs1 | > 20 µM
11 | CS(=O)(=O)Nc1cccc(-c2ccc3ncnc(N4CCNCC4)c3c2)c1 | > 20 µM
12 | COc1ccc(CNc2ncnc3ccc(-c4ccccc4C#N)cc23)c(OC)c1 | > 20 µM
13 | Clc1ccccc1-c1cc(NCc2cccnc2)ncn1 | > 20 µM
14 | CN1CCN(c2ncc3nc(-c4ccc(Cl)cc4)c(=O)n(Cc4ccc(F)cc4)c3n2)CC1 | > 20 µM
15 | O=C(c1cnccn1)N1CCC2(CC1)CCN(c1ccccc1)CC2 | > 20 µM
16 | COc1ncc2nc(-c3ccc(F)cc3)c(=O)n(Cc3cccs3)c2n1 | > 20 µM
17 | COc1ccc(-c2nc3cnc(N4CCN(C)CC4)nc3n(Cc3cccs3)c2=O)cc1 | > 4 µM
18 | COc1ccccc1-c1nccc(NCc2cccc(C)c2)n1 | > 20 µM
19 | O=C(c1ccncc1)N1CCC2(CCCN(c3ncccn3)C2)CC1 | > 20 µM
20 | COc1ccc(-c2nc3cnc(Nc4ccccc4)nc3n(CCC#N)c2=O)cc1 | 2.04 µM (active)

Row | SMILES | Potency
21 | Clc1ccccc1-c1ccc2ncnc(NCc3cccnc3)c2c1 | > 20 µM
22 | CNc1nc(-c2ccc(N(C)C)cc2)nc2ccccc12 | > 20 µM
23 | CS(=O)(=O)N1CCC2(CCCN(C(c3ccccc3)c3ccccc3)C2)CC1 | > 20 µM
24 | COc1ccc(-c2nc3cnc(OC)nc3n(-c3ccccc3)c2=O)cc1 | > 20 µM
25 | Cn1cccc1C(=O)N1CCC[C@@]2(CCN(C(c3ccccc3)c3ccccc3)C2)C1 | > 20 µM
26 | CC(C)CN1CCC2(CC1)CCN(C(=O)c1cnccn1)CC2 | > 20 µM
27 | COc1ccc(Oc2ncc3nc(CCc4ccccc4)c(=O)n(C4CC4)c3n2)cc1 | > 20 µM
28 | COc1cccc(-c2ccc3ncnc(N(C)Cc4ccco4)c3c2)c1 | > 20 µM
29 | O=C(Oc1ccccc1)N1CCC[C@@]2(CCN(c3ncccn3)C2)C1 | > 20 µM
30 | Cn1c(=O)c(-c2ccccc2)nc2cnc(Nc3ccccc3)nc21 | > 4 µM
31 | O=C(c1cccc(F)c1)N1CCC2(CCCN(Cc3ccccc3)C2)CC1 | > 20 µM
32 | CN1CCN(c2ncc3nc(-c4cn(C)c5ccccc45)c(=O)n(CCc4ccccc4)c3n2)CC1 | > 4 µM
33 | N#Cc1cccc(NC(=O)N2CC[C@@]3(CCCN(C(=O)c4cccc(F)c4)C3)C2)c1 | > 20 µM
34 | CN(C)c1ccc(-c2cncnc2Nc2ccc(F)cc2)cc1 | > 20 µM
35 | O=c1c(-c2cccs2)nc2cnc(N3CCOCC3)nc2n1CCc1ccccc1 | > 20 µM
36 | O=C(c1ccco1)N1CCC[C@@]2(CCN(c3ccncc3)C2)C1 | > 20 µM
37 | Cc1ccccc1-c1nc(NCc2cccs2)c2ccccc2n1 | > 20 µM
38 | COc1cccc(Cn2c(=O)c(-c3cc(F)cc(F)c3)nc3cnc(N(C)C)nc32)c1 | > 4 µM
39 | FC(F)(F)c1ccccc1-c1cc(NCc2cccs2)ncn1 | > 20 µM
40 | CCNc1ncc2nc(-c3ccccc3)c(=O)n(CCOC)c2n1 | > 20 µM
